# What was measured:
# Design in all cases: species or system human, MV4-11 + K-562 + COLO205 + SK-N-BE2 + OVCAR-8
# CDK7 = settings: read-out: apparent Kd; compound concentrations:100 nM and 1000 nM (sheet 'Samples'); n = 1
# ERCC2 = settings: read-out: apparent Kd; compound concentrations:100 nM and 1000 nM (sheet 'Samples'); n = 1
# GSK3A = settings: read-out: apparent Kd; compound concentrations:100 nM and 1000 nM (sheet 'Samples'); n = 1
# GSK3B = settings: read-out: apparent Kd; compound concentrations:100 nM and 1000 nM (sheet 'Samples'); n = 1
# PAK6 = settings: read-out: apparent Kd; compound concentrations:100 nM and 1000 nM (sheet 'Samples'); n = 1
# PKN1 = settings: read-out: apparent Kd; compound concentrations:100 nM and 1000 nM (sheet 'Samples'); n = 1
# PRKCA = settings: read-out: apparent Kd; compound concentrations: 100 nM and 1000 nM (sheet 'Samples'), CATDS: 0.33942301458254898; n = 1
# PRKCB = settings: read-out: apparent Kd; compound concentrations:100 nM and 1000 nM (sheet 'Samples'); n = 1
# PRKCD = settings: read-out: apparent Kd; compound concentrations:100 nM and 1000 nM (sheet 'Samples'); n = 1
# PRKCQ = settings: read-out: apparent Kd; compound concentrations:100 nM and 1000 nM (sheet 'Samples'); n = 1
# RPS6KA6 = settings: read-out: apparent Kd; compound concentrations:100 nM and 1000 nM (sheet 'Samples'); n = 1
# CDKL5 = settings: read-out: apparent Kd; compound concentrations: 100 nM and 1000 nM (sheet 'Samples'), CATDS: 6.7048972560418404E-2; n = 1
# CLK1 = settings: read-out: apparent Kd; compound concentrations: 100 nM and 1000 nM (sheet 'Samples'), CATDS: 9.1245201473329901E-2; n = 1
# CLK4 = settings: read-out: apparent Kd; compound concentrations: 100 nM and 1000 nM (sheet 'Samples'), CATDS: 8.9493688970087706E-2; n = 1
# CSNK1A1 = settings: read-out: apparent Kd; compound concentrations: 100 nM and 1000 nM (sheet 'Samples'), CATDS: 7.1676757807884198E-2; n = 1
# CSNK1D = settings: read-out: apparent Kd; compound concentrations: 100 nM and 1000 nM (sheet 'Samples'), CATDS: 0.23797441251711701; n = 1
# CSNK1E = settings: read-out: apparent Kd; compound concentrations: 100 nM and 1000 nM (sheet 'Samples'), CATDS: 0.17923780337449699; n = 1
# DYRK1A = settings: read-out: apparent Kd; compound concentrations: 100 nM and 1000 nM (sheet 'Samples'), CATDS: 7.8911513629173299E-2; n = 1
# MAPK8 = settings: read-out: apparent Kd; compound concentrations: 100 nM and 1000 nM (sheet 'Samples'), CATDS: 6.0987882625533299E-2; n = 1
# MELK = settings: read-out: apparent Kd; compound concentrations: 100 nM and 1000 nM (sheet 'Samples'), CATDS: 6.0030175657403803E-2; n = 1
# NQO2 = settings: read-out: apparent Kd; compound concentrations: 100 nM and 1000 nM (sheet 'Samples'), CATDS: 6.6170323393418801E-2; n = 1
# RIOK2 = settings: read-out: apparent Kd; compound concentrations: 100 nM and 1000 nM (sheet 'Samples'), CATDS: 9.8324164530309899E-2; n = 1
# TGFBR2 = settings: read-out: apparent Kd; compound concentrations: 100 nM and 1000 nM (sheet 'Samples'), CATDS: 8.1907636331175093E-2; n = 1
structure (smiles),measurement,setting,value
CN(C)C[C@H]1CCn2c(c(C3=C(c4cn(C)c5ccccc45)C(=O)NC3=O)c3ccccc32)C1 [RO0320432-000],potency estimated from few doses,CDK7,1010 nM
same,potency estimated from few doses,ERCC2,821 nM
same,potency estimated from few doses,GSK3A,530 nM
same,potency estimated from few doses,GSK3B,299 nM
same,potency estimated from few doses,PAK6,1540 nM
same,potency estimated from few doses,PKN1,1400 nM
same,potency estimated from few doses,PRKCA,18.6 nM
same,potency estimated from few doses,PRKCB,66.4 nM
same,potency estimated from few doses,PRKCD,27.1 nM
same,potency estimated from few doses,PRKCQ,122 nM
same,potency estimated from few doses,RPS6KA6,311 nM
FC(F)(F)CNc1nccc(-c2cnn3ncccc23)n1 [GW683003X],potency estimated from few doses,CDKL5,1220 nM
same,potency estimated from few doses,CLK1,572 nM
same,potency estimated from few doses,CLK4,596 nM
same,potency estimated from few doses,CSNK1A1,1010 nM
same,potency estimated from few doses,CSNK1D,117 nM
same,potency estimated from few doses,CSNK1E,176 nM
same,potency estimated from few doses,DYRK1A,792 nM
same,potency estimated from few doses,MAPK8,1650 nM
same,potency estimated from few doses,MELK,1740 nM
same,potency estimated from few doses,NQO2,1270 nM
same,potency estimated from few doses,RIOK2,491 nM
same,potency estimated from few doses,TGFBR2,726 nM

# From article PMC11062922 (Nature Chemical Biology, 2023)
